Results: PubChem BioAssay (EPA / NIEHS)
Records with an inconclusive call do not appear. Activity calls are given as the source filed them. Rule for the calls: active = hit-call score of the fitted dose curve at least 0.9, where 1 is the maximum; inconclusive = response in the unintended direction; inactive = score below 0.9.

Test: CLD_ACTIN_48hr: CellzDirect (CLD) Gene Expression Assay for Baseline Control (Actin) at 48 hours (AID 2283702)
Protocol: CLD_48hr is a cell-based, multiplexed-readout assay that uses hepatocyte, a human liver primary cell, with measurements taken at 48 hours after chemical dosing in a 96-well plate.CLD_ACTIN_48hr is one of 16 assay component(s) measured or calculated from the CLD_48hr assay. It is designed to make measurements of mRNA induction, a form of inducible reporter, as detected with chemiluminescence signals by Quantitative Nuclease Protection Assay (qNPA) technology.Data from the assay component CLD_ACTIN_48hr was analyzed at the endpoint, CLD_ACTIN_48hr, in the positive analysis fitting direction relative to DMSO as the negative control and baseline of activity. Using a type of inducible reporter, gain-of-signal activity can be used to understand changes in the reporter gene as they relate to the gene ACTA1. Furthermore, this assay endpoint can be referred to as a secondary readout, because this assay has produced multiple assay endpoints where this one serves a background control function. To generalize the intended target to other relatable targets, this assay endpoint is annotated to the background measurement intended target family, where subfamily is baseline control.
Human hepatocyte cultures were treated daily for two consecutive days with fresh dosing solutions containing appropriate concentrations of the 320 ToxCast chemicals (chemical identities were blinded to CellzDirect and other ToxCast collaborators), vehicle control (0.2% DMSO), and positive control inducers as summarized in Table 1. Due to the large number of treatment groups and chemicals examined, the ToxCast chemicals were divided into two groups (spanning two independent cultures of hepatocytes from separate donor preparations (Hu778: ToxCast plates 1 and 2; Hu776: ToxCast plates 3 and 4). Each preparation of human hepatocyte cultures was treated with respective vehicle control, medium only control, set of six positive controls/reference chemicals for the five hepatic receptor pathways, and a subset of eight of the ToxCast chemicals (indoxacarb, pyrithiobac-sodium, norflurazon, cyhalofop-butyl, methomyl, thiram, acetochlor, and propiconazole). These replicate data, coupled with internal replicates designed within the blinded ToxCast chemical library, provided additional data to evaluate interindividual differences between hepatocyte preparations and their potential impact on chemical profiles.Cell morphology and integrity were evaluated using phase-contrast microscopy as an indicator of hepatocyte cell health (Tyson & Green, 1987). Cultures for each treatment group (i.e., media, vehicle [0.2% DMSO], positive control inducers [multiple concentrations], and the ToxCast chemicals [multiple concentrations]) were observed and cell morphology was assessed relative to vehicle control cultures at each harvest time point (0, 6, 24, or 48 h). […] Images were evaluated at the conclusion of the study to assess changes in cell integrity and account for the effects of chemical exposure on uncharacteristic changes in concentration-dependent gene expression profiles. The results from these determinations of apparent cytotoxicity were annotated (yes/no) alongside the corresponding qNPA data for reference.At the conclusion of each treatment period, hepatocyte cultures (96-well) were washed with 1 volume of HBSS, lysed by addition of 25 ul ArrayPlate lysis buffer (HTG, Tucson, AZ), and 70 ul/well of Denaturation Oil, denatured by incubation at 95C for 10 min, and frozen at approximately -70C until analysis by nuclease protection assay (qNPA) (Roberts et al., 2007). For qNPA analysis, cell lysates were thawed at 50C for approximately 30 min, qNPA probes were added, and samples were incubated at 95C for 10 min to begin the detection process by denaturing the target RNA, dissociating the duplexes and secondary structure hybridization. At the conclusion of the hybridization period, S1 nuclease reagent was added to each sample to digest all nonprotected nucleotides at 50C for 60-90 min. […]
With `CCCN(CCC)C(=O)SCC` the outcome was “inactive”.
For `Oc1ccc(C(c2ccc(O)cc2)C(Cl)(Cl)Cl)cc1`, the outcome was “inactive”.
With `C#CCOC(=O)[C@@H](C)Oc1ccc(Oc2ncc(Cl)cc2F)cc1` the outcome was “inactive”.
For `COC(=O)c1ccccc1C(=O)O`, the outcome was “inactive”.
In the case of `CC1(C)C(C=C(Cl)Cl)C1C(=O)OCc1cccc(Oc2ccccc2)c1` (stereo unspecified), the outcome is reported as “inactive”.
For `COC(=O)c1ccc(I)cc1S(=O)(=O)NC(=O)Nc1nc(C)nc(OC)n1`, the outcome was “inactive”.
For `CCC(O)=C1C(=O)CC(C(=O)O)CC1=O` (stereo unspecified), the outcome was “inactive”.
With `N#CSCSc1nc2ccccc2s1` the outcome was “inactive”.
In the case of `CCOC(=O)COc1cc(-n2ncc(C(F)(F)F)c(C)c2=O)c(F)cc1Cl`, the outcome is reported as “inactive”.
With `CCCOC(=O)c1ccc(C(=O)OCCC)nc1` the outcome was “inactive”.
With `CCOC(=O)[C@H](C)Oc1ccc(Oc2nc3ccc(Cl)cc3o2)cc1` the outcome was “inactive”.
With `CCOC(=O)C(C)Oc1ccc(Oc2cnc3cc(Cl)ccc3n2)cc1` (stereo unspecified) the outcome was “inactive”.
In the case of `CCSC(=O)N(CC(C)C)CC(C)C`, the outcome is reported as “inactive”.
With `CCCOC(=O)NCCCN(C)C` the outcome was “inactive”.
In the case of `CCOC(=O)C(C)Oc1ccc(Oc2nc3ccc(Cl)cc3o2)cc1` (stereo unspecified), the outcome is reported as “inactive”.
For `COC(=O)c1ccc(CNS(C)(=O)=O)cc1S(=O)(=O)NC(=O)Nc1nc(OC)cc(OC)n1`, the outcome was “inactive”.
With `CSC(=O)c1cccc2nnsc12` the outcome was “inactive”.
In the case of `OB(O)O`, the outcome is reported as “inactive”.
With `C=CCOC(Cn1ccnc1)c1ccc(Cl)cc1Cl` (stereo unspecified) the outcome was “inactive”.
With `CCC(C)OC(=O)N1CCCCC1CCO` (stereo unspecified) the outcome was “inactive”.
In the case of `CC(C)(c1ccc(O)cc1)c1ccc(O)cc1`, the outcome is reported as “inactive”.
With `CCNc1nc(N)nc(Cl)n1` the outcome was “inactive”.
For `COC(=O)c1c(Cl)nn(C)c1S(=O)(=O)NC(=O)Nc1nc(OC)cc(OC)n1`, the outcome was “inactive”.
In the case of `CCCCOC(=O)C(C)Oc1ccc(Oc2ccc(C(F)(F)F)cn2)cc1` (stereo unspecified), the outcome is reported as “inactive”.
With `CCCCCOC(=O)COc1cc(N2C(=O)C3=C(CCCC3)C2=O)c(F)cc1Cl` the outcome was “inactive”.
In the case of `O=C(O)C1(C(=O)Nc2ccc(Cl)cc2Cl)CC1`, the outcome is reported as “inactive”.
For `COC(=O)c1ccccc1S(=O)(=O)NC(=O)Nc1nc(OC(F)F)cc(OC(F)F)n1`, the outcome was “inactive”.
In the case of `COCCO`, the outcome is reported as “inactive”.
For `S=C([S-])NCCNC(=S)[S-].[Mn+2]`, the outcome was “inactive”.
With `Cc1nn(C)c(Oc2ccccc2)c1C=NOCc1ccc(C(=O)OC(C)(C)C)cc1` the outcome was “inactive”.
For `COc1c(Cl)ccc(Cl)c1C(=O)O`, the outcome was “inactive”.
